Rows were chosen to be rich in hits. Some 2.9% of all compounds tested hit in one or more screens of this group.
PAFAH2 inh: PAFAH2 enzyme inhibitors, primary screen, biochemical, fluorescence polarization, human; Platelet-activating factor acetylhydrolase 2, cytoplasmic (Homo sapiens), Q99487; recombinant PAFAH2, FP-rhodamine activity probe; inhibition, % at 3.39 µM; 340,000 tested, 0.99% active;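 active means inhibition above the mean over all tested compounds plus 3 SD, cut at about 30% in these data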;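 further: inhibitors block probe labeling of enzyme so polarization drops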
PAFAH1B2 inh: PAFAH1B2 enzyme inhibitors, primary screen, biochemical, fluorescence polarization, human. recombinant PAFAH1B2, FP-rhodamine activity probe. inhibition, % at 3.39 µM. Platelet-activating factor acetylhydrolase IB subunit alpha2 (Homo sapiens), P68402. 340,000 tested, 1.2% active. AID 492953, 2010;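 active means inhibition above the mean of all tested compounds plus 3 SD, cut at about 24% in these data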
pPAFAH inh: pPAFAH enzyme inhibitors, primary screen, biochemical, fluorescence polarization, human; recombinant pPAFAH, FP-rhodamine probe fluorescence polarization; inhibition, % at 3.39 µM; 330,000 tested, 1.5% active; AID 463082, 2010;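 active means inhibition above the mean inhibition across the screen plus 3 SD, cut at about 25% in these data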;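 further: inhibitors block binding of the rhodamine activity-based probe so polarization drops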
Target sequence (Q13093 whole entry, looked up): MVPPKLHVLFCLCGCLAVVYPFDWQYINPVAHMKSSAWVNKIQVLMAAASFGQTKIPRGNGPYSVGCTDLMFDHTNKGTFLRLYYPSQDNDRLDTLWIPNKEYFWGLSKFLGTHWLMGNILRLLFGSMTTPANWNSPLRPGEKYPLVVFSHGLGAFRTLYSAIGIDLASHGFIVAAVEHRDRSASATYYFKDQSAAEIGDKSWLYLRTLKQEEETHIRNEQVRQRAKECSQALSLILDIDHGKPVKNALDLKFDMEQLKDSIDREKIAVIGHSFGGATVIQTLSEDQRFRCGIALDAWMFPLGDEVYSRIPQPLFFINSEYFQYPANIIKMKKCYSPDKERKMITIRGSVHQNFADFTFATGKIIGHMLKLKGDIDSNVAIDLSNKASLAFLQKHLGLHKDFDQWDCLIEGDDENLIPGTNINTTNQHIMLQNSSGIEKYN
PME-1 primary: PME-1 inhibitors via competitive probe labeling, primary screen, biochemical, fluorescence polarization, FP-Rh probe, HTS; Protein phosphatase methylesterase 1 (Homo sapiens), Q9Y570; recombinant PME-1; inhibition, % at 5.9 µM; 320,000 tested, 0.53% active; AID 2130, 2009;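 active means inhibition above the campaign mean of all compounds plus 3 SD, cut at about 26% in these data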;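 further: competitive labeling of PME-1 active site by serine hydrolase directed probe; inhibitors block probe labeling so polarization falls and inhibition rises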
Fam108B counter: mouse Fam108B serine hydrolase inhibitors, primary screen, counter-screen for RBBP9 inhibitor project, biochemical, fluorescence polarization. inhibition, % at 9.51 µM. 300,000 tested, 0.33% active. recombinant Fam108B, FP-Rh probe fluorescence polarization;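 active means inhibition above the screen mean inhibition plus 3 SD, computed separately per campaign, cut at about 18% in these data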;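 further: inhibitors lower polarization as less probe binds the enzyme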
PAFAH1B3 FP inh: PAFAH1B3 enzyme inhibitors, primary screen, biochemical, fluorescence polarization, human. inhibition, % at 3.39 µM. Platelet-activating factor acetylhydrolase IB subunit alpha1 (Homo sapiens), Q15102. recombinant PAFAH1B3, FP-rhodamine probe. 340,000 tested, 0.28% active;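 active means inhibition above the screen-wide average of all tested compounds plus 3 SD, cut at about 25% in these data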
Hits are given with their value; . = inactive; / = not tested or not shown.

SMILES	PAFAH2 inh	PAFAH1B2 inh	pPAFAH inh	PME-1 primary	Fam108B counter	PAFAH1B3 FP inh
C=CCn1c(SCC(=O)N2CCOCC2)nnc1C(C)NC(=O)c1ccccc1 (stereo not given)	.	.	.	.	.	.
COc1cc(/C=C(\C#N)c2nc3ccc(C)cc3[nH]2)cc([N+](=O)[O-])c1O	38	33	/	/	/	.
CCN(CC)c1ccc(/C=C/c2cc(-c3ccccc3)c3ccccc3n2)cc1	.	.	25	.	.	.
COc1cccc(NC(=O)Nc2ccc3c(c2)N(C)C(=O)CS3)c1	.	.	.	32	.	.
O=S(=O)(Nc1ccc2cn[nH]c2c1)c1ccc(Cl)cc1	.	32	.	.	.	.
CCOc1ccc(S(=O)(=O)n2cnc(C)c2)cc1	.	.	.	.	.	.
CC1CCCCN1C(=O)COC(=O)c1ccc(N2CCCC2=O)cc1 (stereo not given)	.	.	.	/	/	.
Cc1ccc(NS(=O)(=O)c2ccc(Br)s2)nc1	.	.	.	.	.	.
CCn1c(SCC(=O)N(C)C2CCS(=O)(=O)C2)nnc1-c1ccccc1 (stereo not given)	.	.	.	.	.	.
CCN1CC=C2C(C#N)=C(N)C(C#N)(C#N)C(CCc3ccccc3)C2C1 (stereo not given)	.	26	25	.	.	.
CCCCn1c(N)c(N(CC(C)C)C(=O)C2CCCN(C(=O)c3ccc(Cl)cc3)C2)c(=O)[nH]c1=O (stereo not given)	.	.	.	.	.	.
O=c1/c(=C/c2ccccn2)sc2nc3ccccc3n12	.	.	.	.	.	.
CC(=O)c1ccc(NC(=O)C2CCCN(S(=O)(=O)c3cccc4nonc34)C2)cc1 (stereo not given)	.	29	.	.	.	.
Cc1cccc(N2CN=C3SCC(=O)N3C2)c1	.	.	.	.	.	.
CCSC1=N/C(=C\c2ccc3c(c2)OCO3)C(=O)S1	.	.	.	.	.	.
Cc1ccc(SC2=C(N(C)C)C(=O)c3ccccc3C2=O)cc1	.	25	/	/	/	34
COc1cc(/C=N/NC(=O)c2cc(C34CC5CC(CC(C5)C3)C4)[nH]n2)ccc1O	.	30	.	.	21	.
COC(=O)c1cc(S(=O)(=O)N2CCOCC2)c(Cl)cc1N1CCOCC1	.	.	.	.	.	.
CC1(OC(=O)c2ccco2)C(=O)C=C2C=C(C3CC3)OC=C2C1=O (stereo not given)	.	.	28	.	.	.
CCCCC(CC)c1nnc(NC(=O)c2cccs2)s1 (stereo not given)	.	27	/	/	/	.
CS(=O)(=O)C1=NSC2=NC(=O)/C(=C\c3cccn3-c3ccc(Cl)cc3)C(=N)N21	.	63.8	.	.	.	.
O=C1c2ccccc2-c2onc3ccc(N4CCCC4)c1c23	88	77	/	/	/	74
O=C(N1CCCCC1)C1(c2ccccc2)CCCCC1	.	30	.	.	.	.
O=C(O)c1cc(NS(=O)(=O)c2ccc3ccccc3c2)ccc1O	.	48	.	.	.	.
Cc1ccc(NC(=O)CSc2nc3[nH]ncc3c(=O)[nH]2)cc1Cl	.	.	.	.	.	.
SMILES	PAFAH2 inh	PAFAH1B2 inh	pPAFAH inh	PME-1 primary	Fam108B counter	PAFAH1B3 FP inh
CCOc1ccc(OCCC(=O)OCC(=O)N2CCN(S(=O)(=O)c3ccc(C)cc3)CC2)cc1	.	.	.	.	.	.
O=C1CC(C(=O)N2CCN(c3ccccc3)CC2)CN1Cc1ccccc1 (stereo not given)	.	.	.	/	/	.
S=c1[nH]nc(Cc2noc3ccccc23)n1-c1ccccc1	.	.	.	.	.	.
O=C(Nc1ccccc1Cl)ON=C1c2ccccc2-c2ccccc21	.	.	.	.	.	26
COc1cc(CN2CCCC(CO)(Cc3cccc(Cl)c3)C2)cc2c1OCO2 (stereo not given)	.	.	.	.	.	.
COc1ccccc1NS(=O)(=O)c1ccc(NC(=O)c2nc3ncccn3n2)cc1	.	.	/	/	/	.
